MEKK3 PB1 HTS: modulators (inhibitors or enhancers) of MEK5 binding to human MEKK3 PB1 domain. Q99759. bead-based flow cytometry, Alexa488-MEK5 binding to MEKK3; actives lie on both sides; 0 = blocked by unlabeled MEK5, 100 = vehicle. binding response (% of control), % at 10 µM. hit rate 1.4% among 290,000. AID 1529;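 active = binding response more than 3 SD above or below the average of its plate-row segment, actives on both sides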;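 note: Alexa488 bead fluorescence after subtracting the streptavidin-only scavenger bead signal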
SKN-1 inh: blocks SKN-1 activity in C. elegans | C. elegans VP596 Pgst-4::GFP/RFP ratio, acrylamide-induced, 24 h | hit rate 0.49% among 360,000 | inhibition, % at 21.8 µM | AID 624304;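 active = interference check ratio from 0.5 to 1.5 plus GFP to RFP signal ratio inhibition reaching or exceeding a fixed threshold, cut at about 30% in these data, passing the limit was not always enough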
MEKK2mut PB1 HTS: signal of MEK5 binding to mutant human MEKK2 PB1 domain; AID 1530; hit rate 0.35% among 290,000; percent response, % at 10 µM; bead flow cytometry, Alexa488-MEK5 binding to MEKK2 mutant; in the data active = percent response above about 24%, passing the limit was not always enough
MEKK2 WT-MEK5: raises or lowers MEK5 binding to wildtype human MEKK2 PB1 domain. Q9Y2U5. bead flow cytometry, Alexa488-MEK5 binding to MEKK2 WT; actives lie on both sides. binding response (% of control), % at 10 µM. hit rate 1.1% among 290,000. AID 1531; in the data active = binding response below about 67% or above about 130%
CendR NRP1 mod: modulators of CendR peptide binding to human neuropilin-1; FAM-RPARPAR peptide binding to NRP-1, fluorescence polarization; inhibition, % at 25 µM; hit rate 0.85% among 360,000; AID 602438;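 active = inhibition or corrected inhibition above about 18%, plus a signal ratio from 0.5 to 1.5, limit read from the data, passing the limit was not always enough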
Target sequence (O14786 whole entry, looked up): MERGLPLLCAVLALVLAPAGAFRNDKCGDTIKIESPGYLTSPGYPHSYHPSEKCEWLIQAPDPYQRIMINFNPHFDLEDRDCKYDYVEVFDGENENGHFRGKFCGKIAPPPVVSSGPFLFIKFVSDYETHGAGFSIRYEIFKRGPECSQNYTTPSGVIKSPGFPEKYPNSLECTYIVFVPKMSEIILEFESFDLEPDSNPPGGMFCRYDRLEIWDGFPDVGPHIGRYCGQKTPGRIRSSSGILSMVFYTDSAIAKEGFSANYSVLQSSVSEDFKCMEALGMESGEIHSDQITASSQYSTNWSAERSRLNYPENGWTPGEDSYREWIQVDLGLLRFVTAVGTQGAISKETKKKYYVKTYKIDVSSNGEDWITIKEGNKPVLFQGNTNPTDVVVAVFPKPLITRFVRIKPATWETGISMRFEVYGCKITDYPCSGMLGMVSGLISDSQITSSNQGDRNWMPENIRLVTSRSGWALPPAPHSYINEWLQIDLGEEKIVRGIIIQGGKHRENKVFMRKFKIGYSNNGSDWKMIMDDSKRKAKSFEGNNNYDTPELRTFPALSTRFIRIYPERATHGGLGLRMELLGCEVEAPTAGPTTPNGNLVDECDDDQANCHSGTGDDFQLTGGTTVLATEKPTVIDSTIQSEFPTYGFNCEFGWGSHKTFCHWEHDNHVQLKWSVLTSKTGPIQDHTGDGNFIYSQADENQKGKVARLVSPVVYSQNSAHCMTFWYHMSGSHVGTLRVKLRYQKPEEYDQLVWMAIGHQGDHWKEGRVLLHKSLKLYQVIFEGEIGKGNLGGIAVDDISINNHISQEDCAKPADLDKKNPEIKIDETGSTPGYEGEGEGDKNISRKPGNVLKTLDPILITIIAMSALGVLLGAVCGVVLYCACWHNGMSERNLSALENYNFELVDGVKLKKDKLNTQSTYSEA
* = called active by the depositor; · = no result given; [ ] = remark or other dose. Rows were chosen to be rich in hits. Some 3.2% of all compounds tested hit in one or more screens of this group.

SMILES | MEKK3 PB1 HTS | SKN-1 inh | MEKK2mut PB1 HTS | MEKK2 WT-MEK5 | CendR NRP1 mod
O=C(NCCc1ccccc1)C1Cc2c(-c3ccc(Cl)cc3)ccnc2O1 (stereo not drawn) | · | 18 | · | · | 0
COC(=O)C(Cc1ccc(O)cc1)NC(=O)Cn1cc(C)c(=O)[nH]c1=O (stereo not drawn) | · | 9 | · | · | 8
CCSc1ccc(/C(N)=N/OC(=O)c2cccs2)cn1 | 104 | 18 | 6 | 111 | 2
Cc1c(C)[n+](=O)c(C)c(C)n1[O-] | · | 7 | · | · | 29*
CN(Cc1ccccc1)CC(O)COc1ccc(CNCCc2ccncc2)cc1 (stereo not drawn) | 100 | -6 | -3 | 115 | -3
CN1CCN(C(=S)c2cn(CCOc3ccccc3F)c3ccccc23)CC1 | 102 | -5 | 4 | -9.0* | 7
CCCCNC(=O)C1(C)CCN1C(=O)c1cccnc1Oc1ccccc1 (stereo not drawn) | · | 7 | · | · | 0
COc1ccc(C2C(C(=O)OC(C)C)=C(C)N=c3s/c(=C\c4cccs4)c(=O)n32)cc1 (stereo not drawn) | 86 | 43* | -13 | 89 | -10
CCC1CCCCN1CCN1C(=O)C2C(C(=O)Nc3ccc(OC)cc3)C3C=CC2(O3)C1C(=O)NC1CCCCC1 (stereo not drawn) | 100 | 37* | 2 | 109 | 7
CC(C)(C)OC(=O)N1CCC(C(=O)Nc2cccc(C(=O)NCCCc3ccccc3)c2)CC1 | · | 1 | · | · | -1
O=C(CN1CCCCCC1)NCC1CCCO1 (stereo not drawn) | 98 | 10 | -5 | 90 | 0
CN1CCN(c2ccc(NC(=O)c3ccc(Oc4ccccc4)cc3)cc2)CC1 | 100 | 37* | 27* | 124 | -23
Oc1ccccc1C=NCCN1CCN(CCN=Cc2ccccc2O)C1c1ccccc1O (stereo not drawn) | · | 5 | · | · | 22*
Clc1ccc(N2CCN(/N=C/c3ccncc3)CC2)cc1 | 104 | 62* | 0 | 101 | -1
Cn1cnnc1SCC(=O)Nc1ncc([N+](=O)[O-])s1 | · | 5 | · | · | -4
CCOc1cc(C(=S)N2CCOCC2)ccc1OS(=O)(=O)c1ccc(OC)cc1 | 96 | 34 | -2 | 99 | 30*
O=C(NN=Cc1ccccc1)C(Oc1ccccc1)c1ccccc1 (stereo not drawn) | · | -13 | · | · | 6
CCOc1ccc(CN(C)C(=O)CN2C(=O)NC(c3ccccc3)(c3ccccc3)C2=O)cc1 | · | -7 | · | · | 8
CC(C)c1ccc(C(=O)N2CCCC(c3cc(C(=O)Nc4ccc5c(c4)OCO5)no3)C2)cc1 (stereo not drawn) | · | 8 | · | · | 22*
Oc1oc(-c2cccc3ccccc23)nc1/C=N/c1nccs1 | 130* | 2 | 1 | 104 | -58
CCN(CC)CCN(C(=O)c1ccccc1OC)c1nc2ccc(F)cc2s1 | 107 | 1 | 10 | 120 | -3
Cc1ccc(C(=O)COC(=O)c2ccc3c(c2)C(=O)N(c2cccc4ncccc24)C3=O)cc1 | 84 | -3 | -3 | 87 | -9
CN1CCC(=NNC(=O)c2ccco2)CC1 | 108 | 11 | 18 | 108 | 36*
CS(=O)(=O)c1ccc(Nc2nc(C(N)Cc3ccc(Cl)cc3)cs2)cc1 (stereo not drawn) | · | 14 | · | · | 33*
CCCCN(Cc1ccccc1)c1ncnc2nc[nH]c12 | 110 | -5 | 13 | 117 | -17
SMILES | MEKK3 PB1 HTS | SKN-1 inh | MEKK2mut PB1 HTS | MEKK2 WT-MEK5 | CendR NRP1 mod
CCC(Sc1nc2n[nH]c(C)c2c(=N)n1-c1cccc(Cl)c1)C(=O)NCCOC (stereo not drawn) | 96 | -11 | 1 | 97 | 29*
COc1ccc(NC(=O)N(C)C[C@H]2Oc3ccc(NC(=O)Nc4ccc5c(c4)OCO5)cc3C(=O)N([C@H](C)CO)C[C@@H]2C)cc1 | · | 0 | · | · | 12
O=C(Nc1cc(S(=O)(=O)N2CCCC2)ccc1Cl)c1cc(F)c(F)c(F)c1F | · | 5 | · | · | 22
Cc1nc2c(nc1C)C(=O)c1ccccc1C2=O | · | 5 | · | · | -13
COc1ccc(C(=O)C2CCCN(C(=O)c3cccc(N(C)C)c3)C2)cc1OC (stereo not drawn) | 98 | 19 | 2 | 98 | 25*
Cc1ccc(CNC(=O)C2CCC(=O)N(C3CC3)C2)cc1 (stereo not drawn) | 103 | -19 | 4 | 101 | 28*
O=C(Nc1ccc(F)cc1)c1ccc(S(=O)(=O)N2CCOCC2)o1 | 94 | -3 | -1 | 93 | 25*
Clc1cccc(Cl)c1Cn1cc(Br)cn1 | 97 | -30 | 1 | 98 | -1
COCCN(CCOC)Cc1cc(=O)oc2cc(C)ccc12 | · | -4 | · | · | 4
CCN(CC)CCOc1ccc2c(c1)C(=NO)c1cc(OCCN(CC)CC)ccc1-2 | 100 | 11 | 3 | 117 | 8
O=C(CC1Sc2ccccc2NC1=O)NNc1cc(Cl)ccc1Cl (stereo not drawn) | · | 40* | · | · | -6
CCCCSC(=S)NC1CCS(=O)(=O)C1 (stereo not drawn) | 103 | -5 | -2 | 99 | 25*
O=C(Nc1ccccc1Br)C1CC(=O)N(c2ccc3c4c(cccc24)CC3)C1 (stereo not drawn) | 104 | -10 | -1 | 103 | 38*
NC(=O)C1CCN(c2nc(-c3ccccc3N)cs2)CC1 | · | 9 | · | · | 24*
Clc1ccc(Cn2cc(Br)cn2)cc1Cl | 98 | 47* | 2 | 98 | -8
O=C(NCc1cccnc1)C1C2C=CC(C2)C1C(=O)Nc1cccc(C(F)(F)F)c1 (stereo not drawn) | · | 0 | · | · | -3
O=C(O)Cc1ccc(N=Nc2c(O)c(C(=O)O)cc3ccccc23)cc1 | 99 | 25 | 4 | 91 | 3
CCN(CC)CCNC(=O)c1cn(CCOC)c(=O)c2c1c1ccccc1n2C | 102 | -13 | 11 | 112 | -2
Cc1ccc(OCC(=O)Sc2ccc(C)cc2)cc1 | 111 | 56* | -7 | 106 | 7
Cc1cc(N)nc(=O)n1C1CC(O)C(CO)O1 (stereo not drawn) | · | -1 | · | · | -11
OCC[C@H]1C[C@H](O)[C@@H](O)[C@@]2(CCCCO2)O1 | 97 | -4 | 4 | 102 | 0
c1ccc(C2Nc3ccccc3C3OCCCC23)cc1 (stereo not drawn) | 101 | 9 | 5 | 100 | -12
Cn1c(SCCS(=O)(=O)c2ccc(Cl)cc2)nnc1-c1ccccc1 | 104 | 11 | 5 | 107 | 32*
Cc1nc(N2CCCCC2)c(C#N)c(C)c1[N+](=O)[O-] | 89 | 4 | -48 | 170* | 0
Cc1cc(O)cc(O)c1/C=N/NC(=O)c1ccc2c(c1)OCCO2 | · | 9 | · | · | -9
Cn1cc(CN2CCC(n3nccc3NC(=O)c3ccccc3Cl)CC2)c2ccccc21 | 103 | 0 | 19 | 155* | 7
Cc1ccc(-c2c(C)nn3c(N4CCOCC4)cc(C)nc23)cc1 | 98 | 35* | -4 | 97 | 5
CN1/C(=C\C(=O)c2cncc(Br)c2)C(C)(C)c2ccccc21 | 98 | 65 | -3 | 97 | -49
CCN(CC(=O)Nc1ccc(OC)cc1)CC(=O)Nc1cccc(S(=O)(=O)N2CCOCC2)c1 | · | 7 | · | · | 34*

Screening data deposited in PubChem by several laboratories.
